Experimental data from PubChem BioAssay AID720597 (Broad Institute, 2013).
Results with a measured potency or affinity are listed apart. Active and inactive are the calls of the source.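 Rule for the calls: active = fitted half-maximal dose no more than twice the top valid tested dose, for compounds that lower signal; inconclusive = fit invalid, or curve flat with activity between -70 and -30; inactive = potency past limit, curve flat within ±30, or signal increasing.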

These compounds were tested against NAD-dependent protein deacylase sirtuin-5, mitochondrial (Homo sapiens) (UniProt Q9NXA8) (assay: SIRT5 deacylase inhibitors, dose response, biochemical, fluorescence imaging, cherry-pick, set 6 (AID 720597;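 note: lower AMC signal can also come from blocking the trypsin step; 0% = median of neutral control wells and -100% = median of positive control wells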)). Conditions: Purified SirT5, succinyl-peptide-AMC/trypsin fluorescence; series mostly up to 15 µM; activity change, negative = inhibition: at the top concentration.
Sequence of NAD-dependent protein deacylase sirtuin-5, mitochondrial (Homo sapiens) (Q9NXA8 whole entry, looked up): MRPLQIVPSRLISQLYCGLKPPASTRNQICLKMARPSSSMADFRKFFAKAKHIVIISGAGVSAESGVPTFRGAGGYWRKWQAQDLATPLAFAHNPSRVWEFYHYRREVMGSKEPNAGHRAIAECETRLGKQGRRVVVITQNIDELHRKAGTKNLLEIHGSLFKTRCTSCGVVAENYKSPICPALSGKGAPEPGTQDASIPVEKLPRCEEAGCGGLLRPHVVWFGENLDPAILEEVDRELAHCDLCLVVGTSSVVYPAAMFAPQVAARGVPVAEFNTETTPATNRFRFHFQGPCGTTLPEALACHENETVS
In the case of `O=C(Nc1cc(F)ccc1F)N1CC(=O)N2[C@H](CO)[C@@H](c3ccc(C#CC4CCCCC4)cc3)[C@@H]2C1`, the “activity change, negative = inhibition” value is reported as -9.84% (inactive).
`Cc1ccc(S(=O)(=O)N(C)C[C@H]2OCc3ccccc3-c3c(n(C)c4ccccc34)C(=O)N([C@H](C)CO)C[C@H]2C)cc1` was tested, and the “activity change, negative = inhibition” value was 23.8% (inactive).
For `O=C(C[C@H]1CC[C@H]2[C@@H](COC[C@@H](O)CN2C(=O)c2ccncc2)O1)Nc1ccc(-c2ccccc2)cc1`, the “activity change, negative = inhibition” value was -9.41% (inactive).
For `O=C(C[C@H]1CC[C@H]2[C@@H](COC[C@@H](O)CN2S(=O)(=O)c2ccccc2)O1)Nc1ccc(-c2ccccc2)cc1`, the “activity change, negative = inhibition” value was 6.03% (inactive).
With `COc1ccc(S(=O)(=O)Nc2ccc3c(c2)C(=O)N([C@H](C)CO)C[C@@H](C)[C@H](CN(C)S(=O)(=O)c2ccccc2)OCCCC[C@H](C)O3)cc1` the “activity change, negative = inhibition” value was -24.8% (inactive).
In the case of `COc1cccc(S(=O)(=O)N(C)C[C@@H]2Oc3cc(C4=CCCCC4)ccc3S(=O)(=O)N([C@H](C)CO)C[C@@H]2C)c1`, the “activity change, negative = inhibition” value is reported as 18.7% (inactive).
`C[C@@H]1CCCCO[C@@H](CN(C)C(=O)CCCN(C)C)[C@@H](C)CN([C@H](C)CO)C(=O)c2cc(NS(=O)(=O)c3ccccc3)ccc2O1` was tested, and the “activity change, negative = inhibition” value was -10.3% [at 16 µM] (inactive).
With `COc1ccccc1S(=O)(=O)N(C)C[C@H]1Oc2cc(C#CCC3CCCC3)ccc2S(=O)(=O)N([C@@H](C)CO)C[C@@H]1C` the “activity change, negative = inhibition” value was 0.417% (inactive).
For `C[C@@H]1CCCCO[C@@H](CN(C)S(=O)(=O)c2ccc(Cl)cc2)[C@H](C)CN([C@@H](C)CO)C(=O)c2cc(NS(=O)(=O)c3ccccc3)ccc2O1`, the “activity change, negative = inhibition” value was -16.3% (inactive).
For `C[C@H]1CN([C@@H](C)CO)C(=O)c2cccc(NS(=O)(=O)c3cn(C)cn3)c2O[C@H]1CN(C)Cc1ccc(Oc2ccccc2)cc1`, the “activity change, negative = inhibition” value was -16.5% (inactive).
`C[C@@H]1CN([C@H](C)CO)C(=O)c2cc(NC(=O)Cc3ccccc3)ccc2O[C@@H]1CN(C)Cc1ccc(Oc2ccccc2)cc1` was tested, and the “activity change, negative = inhibition” value was 41.8% (inactive).
`C[C@@H]1CN([C@H](C)CO)S(=O)(=O)c2ccc(C#Cc3cccc(F)c3)cc2O[C@@H]1CN(C)CC1CC1` was tested, and the “activity change, negative = inhibition” value was -28.8% (inactive).
For `C[C@@H]1CN([C@@H](C)CO)S(=O)(=O)c2ccc(/C=C/c3ccccc3)cc2O[C@@H]1CN(C)C(=O)NC1CCCC1`, the “activity change, negative = inhibition” value was -1.6% (inactive).
With `C[C@H](CO)N1C[C@H](C)[C@H](CN(C)S(C)(=O)=O)Oc2c(NC(=O)c3ccncc3)cccc2C1=O` the “activity change, negative = inhibition” value was -0.231% (inactive).
For `COc1ccc(NC(=O)Nc2ccc3c(c2)C(=O)N([C@@H](C)CO)C[C@@H](C)[C@@H](CN(C)Cc2ccc(C(F)(F)F)cc2)O3)cc1`, the “activity change, negative = inhibition” value was -1.17% [at 3.8 µM] (inactive).
For `COc1ccccc1S(=O)(=O)N(C)C[C@@H]1Oc2cc(C#CCC(C)C)ccc2S(=O)(=O)N([C@H](C)CO)C[C@H]1C`, the “activity change, negative = inhibition” value was -1.72% (inactive).
For `O=C(NCC[C@@H]1CC[C@@H](NS(=O)(=O)c2ccc(Cl)cc2)[C@H](CO)O1)c1ccccc1F`, the “activity change, negative = inhibition” value was -23.4% (inactive).
For `C[C@@H]1CN([C@@H](C)CO)C(=O)c2cc(-c3cccc(F)c3)cnc2O[C@H]1CN(C)C`, the “activity change, negative = inhibition” value was -3.87% (inactive).
In the case of `Cc1ccc(S(=O)(=O)N(C)C[C@H]2OCCCC[C@H](C)Oc3ccc(NS(=O)(=O)c4ccc(Cl)cc4)cc3C(=O)N([C@H](C)CO)C[C@@H]2C)cc1`, the “activity change, negative = inhibition” value is reported as -9.84% (inactive).
`C[C@@H]1CN([C@H](C)CO)C(=O)c2cc(NS(=O)(=O)c3cccs3)ccc2O[C@@H](C)CCCCO[C@@H]1CN(C)Cc1ccc(C(F)(F)F)cc1` was tested, and the “activity change, negative = inhibition” value was -13% (inactive).
In the case of `CC(=O)NC[C@@H]1[C@@H](c2ccc(-c3ccccc3F)cc2)[C@@H](CO)N1CCC(F)(F)F`, the “activity change, negative = inhibition” value is reported as -11.8% (inactive).
`COc1ccc(NC(=O)N(C)C[C@@H]2Oc3ccc(NS(=O)(=O)c4ccc(F)cc4)cc3C(=O)N([C@@H](C)CO)C[C@H]2C)cc1` was tested, and the “activity change, negative = inhibition” value was 16.3% [at 16 µM] (inactive).
For `C[C@@H]1CCCCO[C@@H](CN(C)C(=O)Nc2ccc(C(F)(F)F)cc2)[C@H](C)CN([C@H](C)CO)C(=O)c2cc(NS(=O)(=O)c3ccc(Cl)cc3)ccc2O1`, the “activity change, negative = inhibition” value was 5.23% (inactive).
With `CC(C)NC(=O)Nc1ccc2c(c1)C(=O)N([C@H](C)CO)C[C@H](C)[C@H](CN(C)Cc1ccc(-c3ccccc3)cc1)O2` the “activity change, negative = inhibition” value was 5.22% (inactive).
`C[C@H]1CN([C@@H](C)CO)S(=O)(=O)c2ccc(C#Cc3ccc(F)cc3)cc2O[C@H]1CN(C)C(=O)NC1CCCCC1` was tested, and the “activity change, negative = inhibition” value was -7.87% (inactive).
For `COc1cccc(NC(=O)N2CC(=O)N3[C@@H](CO)[C@H](c4ccc(C#CCC5CCCC5)cc4)[C@@H]3C2)c1`, the “activity change, negative = inhibition” value was 33% (inactive).
With `COCCNC(=O)c1cc2c(c(-c3cccc(-c4cccc(F)c4)c3)n1)[C@H](CCO)N([S@@](=O)C(C)(C)C)C2` the “activity change, negative = inhibition” value was -5.5% (inactive).
